# In the supplement of paper PMC6411743:
# ± gives the standard deviation of the averaged measurements. Of roughly 5,400 targets only a part is listed; those with the largest changes were picked by preference.
# Compound: Nc1nc2c(ncn2[C@@H]2O[C@H](COP(=O)(O)OP(=O)(O)OP(=O)(O)O)[C@@H](O)[C@H]2O)c(=O)[nH]1 [guanosine triphosphate]
# Test: NP40-soluble protein abundance relative to vehicle (solubility fold change) (ratio); higher = more soluble protein in presence of GTP
# Protocol: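 Solubility proteome profiling in Jurkat crude lysate. Lysate was treated with Mg-GTP (0.1-10 mM) for 10 min at room temperature and 3 min at 37 °C, then solubilised with 0.8% NP40 and benzonase, followed by ultracentrifugation. Proteins were quantified by TMT10 LC-MS/MS; the value is the NP40-soluble abundance relative to the NP40-processed vehicle, from 3 independent experiments.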
# Sequence of UniProt Q9BQ39 (Q9BQ39 whole entry, one chain of several): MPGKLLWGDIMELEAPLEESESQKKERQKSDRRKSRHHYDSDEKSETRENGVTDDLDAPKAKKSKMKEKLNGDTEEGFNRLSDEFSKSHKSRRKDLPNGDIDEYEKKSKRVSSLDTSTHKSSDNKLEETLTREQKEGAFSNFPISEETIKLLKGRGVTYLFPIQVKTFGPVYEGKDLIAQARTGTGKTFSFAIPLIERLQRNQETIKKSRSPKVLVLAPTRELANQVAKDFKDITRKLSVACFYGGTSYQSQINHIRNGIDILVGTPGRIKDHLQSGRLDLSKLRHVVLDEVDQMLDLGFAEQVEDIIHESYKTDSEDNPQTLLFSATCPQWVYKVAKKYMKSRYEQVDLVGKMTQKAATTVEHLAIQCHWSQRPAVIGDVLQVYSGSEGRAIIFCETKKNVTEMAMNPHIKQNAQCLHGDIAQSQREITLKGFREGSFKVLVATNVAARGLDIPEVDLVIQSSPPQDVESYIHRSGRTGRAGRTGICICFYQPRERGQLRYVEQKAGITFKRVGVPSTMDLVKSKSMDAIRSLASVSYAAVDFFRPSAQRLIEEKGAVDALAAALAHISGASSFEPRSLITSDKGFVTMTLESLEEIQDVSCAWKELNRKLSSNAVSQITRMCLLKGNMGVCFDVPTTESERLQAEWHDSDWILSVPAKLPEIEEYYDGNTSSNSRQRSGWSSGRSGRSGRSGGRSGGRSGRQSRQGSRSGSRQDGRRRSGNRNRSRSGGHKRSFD
# Sequence of UniProt Q9UM22 (Q9UM22 whole entry, one chain of several): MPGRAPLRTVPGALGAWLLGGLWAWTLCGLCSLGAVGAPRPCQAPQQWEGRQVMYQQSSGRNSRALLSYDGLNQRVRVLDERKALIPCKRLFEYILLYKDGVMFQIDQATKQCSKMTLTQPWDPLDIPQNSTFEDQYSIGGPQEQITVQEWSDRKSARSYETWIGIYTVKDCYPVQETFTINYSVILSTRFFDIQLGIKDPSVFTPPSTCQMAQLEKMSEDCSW
# Sequence of UniProt A6NHR9 (A6NHR9 whole entry): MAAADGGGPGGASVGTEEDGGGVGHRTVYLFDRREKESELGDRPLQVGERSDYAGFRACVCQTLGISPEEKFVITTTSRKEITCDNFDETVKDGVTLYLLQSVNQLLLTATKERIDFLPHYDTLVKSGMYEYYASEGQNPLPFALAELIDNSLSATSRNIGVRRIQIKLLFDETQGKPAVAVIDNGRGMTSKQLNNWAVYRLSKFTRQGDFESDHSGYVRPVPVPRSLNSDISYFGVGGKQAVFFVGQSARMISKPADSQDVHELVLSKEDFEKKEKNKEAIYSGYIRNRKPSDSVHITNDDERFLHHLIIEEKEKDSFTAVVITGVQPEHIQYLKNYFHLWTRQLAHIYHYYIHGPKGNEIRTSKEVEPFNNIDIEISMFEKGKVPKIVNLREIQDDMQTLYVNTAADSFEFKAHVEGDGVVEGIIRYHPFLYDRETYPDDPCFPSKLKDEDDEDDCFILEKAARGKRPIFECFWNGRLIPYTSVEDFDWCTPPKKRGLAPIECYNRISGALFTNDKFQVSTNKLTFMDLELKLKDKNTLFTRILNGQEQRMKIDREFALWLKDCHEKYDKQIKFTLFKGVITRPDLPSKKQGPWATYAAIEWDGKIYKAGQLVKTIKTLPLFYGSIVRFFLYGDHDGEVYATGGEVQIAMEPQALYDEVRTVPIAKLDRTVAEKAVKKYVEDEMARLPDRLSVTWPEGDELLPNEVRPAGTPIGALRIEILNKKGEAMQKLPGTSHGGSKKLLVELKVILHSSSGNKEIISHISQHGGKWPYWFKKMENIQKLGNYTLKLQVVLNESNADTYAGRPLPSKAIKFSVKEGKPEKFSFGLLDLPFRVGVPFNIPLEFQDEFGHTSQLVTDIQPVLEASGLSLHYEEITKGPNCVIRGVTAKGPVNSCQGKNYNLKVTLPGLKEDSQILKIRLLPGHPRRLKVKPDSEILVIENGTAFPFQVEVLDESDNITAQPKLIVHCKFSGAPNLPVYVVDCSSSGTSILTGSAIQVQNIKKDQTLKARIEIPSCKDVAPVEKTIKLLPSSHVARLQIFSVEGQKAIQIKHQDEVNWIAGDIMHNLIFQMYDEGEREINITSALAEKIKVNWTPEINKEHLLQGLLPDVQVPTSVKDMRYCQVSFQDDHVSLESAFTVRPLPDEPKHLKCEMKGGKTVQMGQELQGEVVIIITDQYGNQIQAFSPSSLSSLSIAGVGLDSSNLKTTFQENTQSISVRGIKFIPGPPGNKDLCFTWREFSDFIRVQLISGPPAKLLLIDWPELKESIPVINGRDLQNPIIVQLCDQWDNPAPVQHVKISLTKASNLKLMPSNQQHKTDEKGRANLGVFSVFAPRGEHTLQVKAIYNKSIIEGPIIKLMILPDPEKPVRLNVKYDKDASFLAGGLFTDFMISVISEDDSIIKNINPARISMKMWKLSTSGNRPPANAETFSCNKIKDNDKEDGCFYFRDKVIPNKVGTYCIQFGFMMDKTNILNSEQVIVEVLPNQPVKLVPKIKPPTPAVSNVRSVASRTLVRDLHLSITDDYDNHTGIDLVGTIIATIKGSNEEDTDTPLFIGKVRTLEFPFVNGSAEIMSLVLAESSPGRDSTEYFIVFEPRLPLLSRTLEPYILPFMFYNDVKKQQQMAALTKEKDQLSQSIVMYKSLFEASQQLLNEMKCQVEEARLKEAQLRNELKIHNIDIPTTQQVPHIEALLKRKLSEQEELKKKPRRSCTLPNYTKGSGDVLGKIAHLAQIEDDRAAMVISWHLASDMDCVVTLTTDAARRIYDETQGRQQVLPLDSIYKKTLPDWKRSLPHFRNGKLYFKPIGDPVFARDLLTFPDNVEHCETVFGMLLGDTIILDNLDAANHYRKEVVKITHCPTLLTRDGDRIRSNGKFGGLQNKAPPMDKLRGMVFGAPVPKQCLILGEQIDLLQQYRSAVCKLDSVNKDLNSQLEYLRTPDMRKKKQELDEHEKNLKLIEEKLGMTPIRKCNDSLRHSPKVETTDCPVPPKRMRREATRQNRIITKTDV
# Sequence of UniProt Q9Y262 (Q9Y262 whole entry, one chain of several): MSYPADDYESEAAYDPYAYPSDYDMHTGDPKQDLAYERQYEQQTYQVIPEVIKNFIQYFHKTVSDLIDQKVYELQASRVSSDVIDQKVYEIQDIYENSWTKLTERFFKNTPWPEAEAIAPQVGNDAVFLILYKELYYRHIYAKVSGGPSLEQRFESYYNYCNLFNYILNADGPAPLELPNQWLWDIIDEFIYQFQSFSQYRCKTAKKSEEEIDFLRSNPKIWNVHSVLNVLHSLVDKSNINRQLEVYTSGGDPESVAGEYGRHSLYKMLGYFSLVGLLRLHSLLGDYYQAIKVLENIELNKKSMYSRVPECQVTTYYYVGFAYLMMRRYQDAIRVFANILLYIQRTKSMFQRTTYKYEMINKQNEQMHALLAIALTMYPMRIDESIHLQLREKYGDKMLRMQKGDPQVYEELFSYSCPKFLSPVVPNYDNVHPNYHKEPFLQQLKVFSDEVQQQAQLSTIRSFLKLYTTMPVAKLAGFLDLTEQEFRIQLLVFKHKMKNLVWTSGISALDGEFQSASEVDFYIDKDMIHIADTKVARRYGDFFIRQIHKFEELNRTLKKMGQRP
Target,NP40-soluble protein abundance (concentration: 0.1mM),NP40-soluble protein abundance (concentration: 0.5mM),NP40-soluble protein abundance (concentration: 1mM),NP40-soluble protein abundance (concentration: 2mM),NP40-soluble protein abundance (concentration: 4mM),NP40-soluble protein abundance (concentration: 6mM),NP40-soluble protein abundance (concentration: 8mM),NP40-soluble protein abundance (concentration: 10mM)
SMCHD1 (UniProt A6NHR9),1.05 ± 0.04,1.06 ± 0.055,0.999 ± 0.029,1.03 ± 0.07,1.04 ± 0.056,1.04 ± 0.043,1.02 ± 0.051,1.01 ± 0.098
A0A087WVC1|Q9BQ39 (UniProt Q9BQ39),1.19 ± 0.051,1.25 ± 0.055,1.4 ± 0.089,1.89 ± 0.23,2.57 ± 0.26,3.29 ± 0.3,3.85 ± 0.56,4.45 ± 0.47
A0A0U1RR32|A0A0U1RRH7|P04908|P0C0S8|P20671|Q6FI13|Q7L7L0|Q93077|Q96KK5|Q99878 (UniProt Q99878+Q7L7L0+Q6FI13+Q93077+P20671+P0C0S8+Q96KK5+P04908),1.01 ± 0.11,0.7204 ± 0.0051,1.26 ± 0.37,1.24 ± 0.024,1.76 ± 0.48,1.92 ± 0.49,1.4 ± 0.53,2.39 ± 1.2
B0QY89|Q9Y262|Q9Y262-2 (UniProt Q9Y262),1.08 ± 0.062,1.09 ± 0.09,1.06 ± 0.1,1.17 ± 0.19,1.33 ± 0.28,1.47 ± 0.34,1.57 ± 0.29,1.75 ± 0.35
D6RIH7|Q9UM22 (UniProt Q9UM22),0.918 ± 0.11,0.931 ± 0.14,0.91 ± 0.12,0.896 ± 0.13,0.902 ± 0.12,0.908 ± 0.13,0.88 ± 0.085,0.889 ± 0.11
